Compound activity: PubChem BioAssay, Broad Institute
These entries were drawn from the full list.
aSyn UTR act – Activators via SNCA 5'UTR binding, MLPCN; alpha-synuclein 5'UTR reporter, activators screen; activity score, % (tested at 7.5 µM), hits read low; hit rate 7.1% among 300,000; in the data active = activity score below about -60%
Numbers without * were called inactive.

SMILES | aSyn UTR act
CCOC(=O)N/N=C(\C)c1cccs1 | -67.2*
Cc1ccccc1-c1nnc(-c2cccs2)o1 | -115.9*
Cc1ccc2nc(-c3ccc(NC(=O)CCS(=O)(=O)c4ccccc4)cc3)sc2c1 | 62.0
COC(=O)c1cccc(CSc2nnc(C)s2)c1 | -81.9*
COC(=O)CSc1nc(-c2cccs2)ccc1C#N | -305.4*
CCc1ccc(OCC(=O)NC2CCCCC2)c(Br)c1 | -119.6*
COCCNC(=O)c1cc(-c2cccs2)on1 | -289.1*
COc1cc(OC)cc(-c2nc(-c3cccs3)no2)c1 | -139.3*
Cc1ccc(C(=O)N2c3ccccc3CC2C)o1 (stereo not drawn) | -92.3*
COc1ccc(/C=C2\CCc3ccccc3C2=O)cc1CN1CCOCC1 | 62.5
O=C(NCc1ccc(F)cc1)Nc1ccccc1 | -108.0*
CC1SCC(=NOCc2ccccc2)CS1 (stereo not drawn) | -88.5*
COC(=O)CCn1nnc(-c2ccc(C(C)C)cc2)n1 | 119.1
N#Cc1c(NC(=O)c2cnn3cccnc23)sc2c1CCCC2 | -98.6*
CCOC(=O)c1cnc(SCc2ccccc2)nc1N | -183.2*
Cc1ccccc1C(=O)Nn1cnc2ccccc2c1=O | -78.9*
CSc1nnc(-c2ccccc2N=Cc2c(C)[nH]n(-c3ccc4ccccc4c3)c2=O)c(=O)[nH]1 | -73.4*
COc1ccc(-c2noc(CCc3ccccc3)n2)cc1 | -148.0*
C/C(=N\Nc1cccc([N+](=O)[O-])c1)c1cc(F)ccc1O | -131.1*
O=C(NCC1CCCO1)Nc1ccc(Cl)cc1 (stereo not drawn) | -73.0*
CC(/C=N/N1CCN(c2ccccc2)CC1)=C\c1ccco1 | -101.4*
C/C(=N/NC(=O)c1cnccn1)c1cccs1 | -65.2*
CC1CCC/C(=N\Nc2ccc(Cl)c(C(=O)O)c2)C1 (stereo not drawn) | -98.5*
CSc1nc2nccc(/C=C\c3ccccc3)n2n1 | -88.9*
c1ccc(N2OCC3Cn4c(nc5ccccc54)C32)cc1 (stereo not drawn) | -63.7*
SMILES | aSyn UTR act
Cc1ccc(-n2c(C)csc2=N)cc1 | -174.7*
COc1ccccc1C(=O)NNC(=S)Nc1ccccc1 | -107.1*
COc1cc(C(=S)N2CCCC2)ccc1OS(=O)(=O)c1ccc(NC(C)=O)cc1 | -64.2*
CCOc1ccc(-c2nc3ccccc3c(=O)o2)cc1 | -62.8*
Cc1cccc(C(=O)N2CCc3cc(-c4csc(NC(=O)CN5CCCC5)n4)ccc32)c1 | -74.1*
Cc1oc(-c2ccc3c(c2)OCCO3)cc1C(=O)NCC(=O)O | -126.1*
Cc1ccccc1OCc1nc2c3cnn(C)c3ncn2n1 | -151.6*
C=CCNC(=O)c1ccc(-c2nc(-c3ccccc3)cs2)cc1 | -102.5*
Cc1ccnc(NC(=O)c2ccc(Cl)s2)c1 | -104.5*
CC(=O)c1sc(NC(=O)c2ccccc2F)nc1-c1ccccc1 | -124.5*
CCOCC(=O)Nc1nc2ccc(C)cc2s1 | -85.1*
CC(C)Cc1nnc(NC(=O)c2cc3c(s2)CCC3)s1 | -206.7*
O=C(NN=C1CCCC1)c1n[nH]c2c1CCCC2 | -72.6*
Cc1ccc2oc(Nc3nc(C)cc(C)n3)nc2c1 | -163.1*
Cc1cc(C)nc(NC(=O)Nc2ccc(F)cc2F)n1 | -111.7*
CCCCN1C(=O)CC(Nc2ccc(CC)cc2)C1=O (stereo not drawn) | -125.1*
CCCCC(=O)Nc1ccc(C(=O)Nc2ccc(OC)cc2[N+](=O)[O-])cc1 | 60.6
CCCCOc1ccc(C(=O)NNC(=S)NC(=O)CC)cc1 | 85.4
Cc1nn(-c2ccccc2)c(Cl)c1/C=N/NC(=O)c1ccc(NS(=O)(=O)c2cccs2)cc1 | -109.5*
CN(C(=O)C1CCC(=O)N(Cc2cccc(F)c2)C1)C1CCCCC1 (stereo not drawn) | -125.6*
Cn1c(NCc2c[nH]c3ccccc23)nc2ccccc21 | -98.0*
Cc1ccc(N2CSC3=C(C#N)C(c4cccs4)CC(=O)N3C2)cc1 (stereo not drawn) | -130.9*
O=c1c2c3c(sc2nc2n1CCCC2)CCCCC3 | -105.4*
CC(C)OC(=O)CNc1n[nH]c(=S)[nH]c1=O | -131.2*
CCCCc1nnc(NC(=O)C2=COCCO2)s1 | -64.1*
SMILES | aSyn UTR act
O=C(N/N=C/c1ccc(Cl)c([N+](=O)[O-])c1)c1cnccn1 | -71.7*
COc1cccc2cc(C(=O)NCc3ccco3)c(=Nc3ccc(C(=O)O)cc3)oc12 | -90.4*
O=[N+]([O-])c1ccc(-n2cc(-c3ccccc3)nn2)cc1 | -79.6*
Cc1cc(NC(=O)c2ccccc2)c(Cl)cc1N | 64.0
COC(=O)c1ccc(NC(=O)C(=O)N2CCCC2)cc1 | -147.6*
CC(=O)Nc1nc2ccccc2n1Cc1ccccc1Cl | 86.6
O=[N+]([O-])c1ccc2nc(N3CCCC3)sc2c1 | -120.6*
COCc1nc2oc3ccc(C)cc3c(=O)c2cc1C(=O)OC | -270.4*
